Data taken from PubChem BioAssay (NCATS).
Records with an inconclusive call do not appear. Activity calls are given as the source filed them. Unless noted, calls follow the shape of the dose curve; as a rule, active = well fitted curve in the direction sought with a large enough effect; inconclusive = small, poorly fitted or top-dose-only effect, or another doubt; inactive = no such curve, though single readings can be large; an effect the other way counts as inactive or inconclusive.

How the values were obtained:
[1] = molecular target: Lysosomal acid glucosylceramidase (Homo sapiens) (UniProt P04062); experiment: Glucocerebrosidase-p2 (AID 348; in the data active = potency below about 10 µM; also: potency is read from the fitted curve at half-maximal effect); conditions: purified GBA, blue fluorogenic substrate, 40 min
Outline: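 Normal human glucocerebrosidase (0.2 nM) with blue fluorogenic substrate (80 uM final) in citrate/phosphate pH 5.9 with 10mM sodium taurocholate, 0.01% tween-20; 40 min RT, NaOH/glycine stop; fluorescence Ex 365/Em 440; AC50 from a titration from 0.6 nM upwards.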

[2] = AP1 Signaling Pathway (AID 357; active = well fitted curve in either direction with a large enough effect, not every such curve was filed as active;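 also: ME-180 reporter cells stimulated with EGF at its EC50 level; % is scaled to controls: 0 for no effect and ±100 for the full control effect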); conditions: ME-180 AP-1-bla reporter, EGF-induced, beta-lactamase ratio, 5 h; at 7.69 µM (top of the series) unless noted
Outline: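 In this screen, ME-180 cells in Opti-MEM with 0.5% dialyzed FBS received EC50 EGF and compound titrations for 5 h. AP-1 reporter beta-lactamase was detected via CCF4 ratio, giving AC50 for positive and negative modulators.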

[3] = molecular target: Cytochrome P450 1A2 (Homo sapiens) (UniProt P05177); experiment: p450-cyp1a2 (AID 410; calls by dose curve; also: potency is read from the fitted curve at half-maximal effect;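 as to activity change, negative = inhibition: -100% = full effect of reference inhibitor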); conditions: recombinant CYP1A2, luciferin-ME demethylation, luminescence; series mostly up to 57 µM
Outline: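 Read-out is luminescence from luciferin produced by CYP1A2 demethylation of Luciferin-ME (100uM, at Km). Detection reagent stopped the 60 min NADPH-dependent reaction; signals were normalized to 57 uM furafylline.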

[4] = NFAT Signaling Pathway (AID 444; active = well fitted curve in either direction with a large enough effect, not every such curve was filed as active;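 also: carbachol stimulus at about its EC50 of 1 µM final; % is scaled to controls: 0 for no effect and ±100 for the full control effect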); conditions: Jurkat NFAT-bla M1, carbachol, beta-lactamase ratio, 5 h; at 7.69 µM (top of the series) unless noted
Outline: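 Read-out: CCF4 FRET ratio (460 nm/530 nm) after 1 h RT dye loading, used for %activity and AC50 from titration series. Cells: Jurkat NFAT-β-lactamase/M1 line, treated with compound plus 1 uM carbachol for 5 h, 37 °C.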

[5] = Stat Signaling Pathway (AID 446; active = well fitted curve in either direction with a large enough effect, not every such curve was filed as active;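 also: ME-180 cervical cancer cells given 40 pM IL-6 alongside compound; SIE-controlled beta-lactamase reporter measured as 460/530 nm FRET emission ratio; % is scaled to controls: 0 for no effect and ±100 for the full control effect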); conditions: ME-180 (cervical carcinoma) SIE beta-lactamase reporter, IL-6 stimulated, 5 h; at 7.69 µM (top of the series) unless noted
Outline: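 Emission at 460 and 530 nm (excitation 405 nm) reports SIE-controlled beta-lactamase in ME-180 cells. Cells received compound with 40 pM IL-6 for 5 hrs at 37 C; data scaled between 300 pM IL-6 and 125 nM JAK-inhibitor controls.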

[6] = molecular target: Glucocorticoid receptor (Homo sapiens) (UniProt P04150); experiment: GR-GFP Redistribution (AID 450;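 active = compounds whose dose series gives a full or clear partial fitted curve of increased nuclear translocation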; also: potency is read from the fitted curve at half-maximal effect); conditions: U2OS GR-GFP nuclear translocation, laser cytometry, 2 h
[7] = molecular target: Glucocorticoid receptor (Homo sapiens) (UniProt P04150); experiment: GR-EFC Redistribution (AID 451; calls by dose curve; also: potency is read from the fitted curve at half-maximal effect); conditions: CHO-K1 GR-EFC translocation, beta-gal luminescence, 2 h
Outline: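 Translocation of GR-ED fusion to nuclear EA restores b-gal, read by luminescence after 1 h room-temperature detection. Engineered CHO-K1 biosensor cells, 1,000/well, exposed 2 h at 37 C to titrations up to 46 uM final.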

[8] = molecular target: Mitogen-activated protein kinase 10 (Mus musculus) (UniProt Q61831); experiment: JNK3 AlphaScreen Assay (AID 530; active = well fitted curve in either direction with a large enough effect, not every such curve was filed as active;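 also: kinase came from lysate of stimulated human HepG2 cells; signal reports phosphorylation of biotinylated GST-cJun 1-79 at Ser73 with 10 µM ATP; % is scaled to controls: 0 for no effect and ±100 for the full control effect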); conditions: JNK3 lysate, c-Jun phosphorylation; series mostly up to 57.1 µM
Outline: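 Kinase buffer: 20 mM Tris-HCl pH 7.6, 10 mM MgCl2, 1 mM DTT, 0.1 mM Na3VO4, 0.01% Tween-20; ATP 10 uM. Substrate biotin-GST-cJun(1-79), enzyme from activated HepG2 lysates. Detection by Ser73 phospho-antibody AlphaScreen.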

[9] = molecular target: 3',5'-cyclic-AMP phosphodiesterase 4B (Homo sapiens) (UniProt Q07343); experiment: qHTS Assay for Inhibitors of PDE-IV (AID 607; active = well fitted activation curve with a large enough effect in the main read-out, with a control signal flat, not every such curve was filed as active; also: % of control where 0% means no effect); conditions: HEK293 ACTOne CNG channel cells, membrane potential fluorescence; series mostly up to 22.9 µM
Outline: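 The readout is membrane depolarisation from a cAMP-sensing CNG channel, detected with a potential dye at ex 535/em 590. Cells were HEK293-derived (endogenous PDE-IV) at 1000 cells/well, titrated up to 22.9 uM final.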

[10] = molecular target: Cytochrome P450 3A4 (Homo sapiens) (UniProt P08684); experiment: qHTS Assay for Activators of Cytochrome P450 3A4 (AID 885); conditions: recombinant CYP3A4, Luciferin-PPXE luminescence, 60 min; series mostly up to 57.1 µM; also: nearly all actives have a fitted effect of over 65% in size
Outline: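 Activators are scored by enhanced luminescence from CYP3A4 conversion of luciferin-PPXE (25uM, equal to KM) to luciferin, after 60 min at RT with an NADPH-regenerating system.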

[11] = qHTS Assay for Lipid Storage Modulators (AID 1519; calls by dose curve); conditions: Drosophila S3 cells, BODIPY lipid droplet/cell ratio, laser cytometry, cells loaded with oleic acid; for activity change, negative = inhibition: at 57.5 µM (top of the series)
Outline: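 Cells seeded at 5,000 per well were treated with compounds over a concentration series and loaded with oleic acid (400 uM, as added). Lipid droplet fluorescence (488 nm excitation, 500-530 nm channel) was read by laser-scanning cytometry and normalized to 20 uM Triacsin C.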

[12] = molecular target: Dual specificity protein kinase CLK4 (Homo sapiens) (UniProt Q9HAZ1); experiment: qHTS Assay for Inhibitors of CDC-like Kinase 4 (Kinase-Glo Assay) (AID 1770); conditions: recombinant Clk4, Kinase-Glo ATP depletion luminescence; series mostly up to 66.7 µM; also: nearly all actives have a fitted effect of over 65% in size; also: potency is read from the fitted curve at half-maximal effect
Outline: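 Clk4 25 nM, RS peptide 100 uM, ATP 1 uM, pH 7.5 Tris, 10 mM MgCl2, 2.5 mM DTT; 4.5 h RT; ATP depletion read by Kinase-Glo luminescence.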

[13] = molecular target: Dual specificity protein kinase CLK4 (Homo sapiens) (UniProt Q9HAZ1); experiment: qHTS Assay for Inhibitors of CDC-like Kinase 4 (ADP-Glo Assay) (AID 1771); conditions: recombinant CLK4, ADP-Glo luminescence; series mostly up to 80 µM; also: nearly all actives have a fitted effect of over 70% in size; also: potency is read from the fitted curve at half-maximal effect
Outline: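 In this ADP-Glo format, 1 uM ATP and 100 uM RS peptide served as substrates for 25 nM Clk4 in Mg2+/EGTA/DTT/Triton buffer; reactions ran 1 hr at room temperature before luminescent ADP quantification.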

[14] = molecular target: Dual specificity protein kinase CLK4 (Homo sapiens) (UniProt Q9HAZ1); experiment: qHTS Assay for Inhibitors of CDC-like Kinase 4 (ADP-FP Assay) (AID 1795); conditions: Transcreener ADP fluorescence polarization; series mostly up to 50 µM; also: nearly all actives have a fitted effect of over 60% in size; also: potency is read from the fitted curve at half-maximal effect
Outline: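 Kinase activity was followed as ADP output, converted from fluorescence polarization with a calibration curve. Reactions ran one hour at low ATP (1 uM) with RS peptide substrate.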

[15] = molecular target: Ubiquitin carboxyl-terminal hydrolase 1 (Homo sapiens) (UniProt O94782); experiment: Inhibitors of USP1/UAF1: Pilot qHTS (AID 504865); conditions: purified USP1/UAF1, Ub-rhodamine cleavage fluorescence; series mostly up to 54.9 µM;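 also: rhodamine fluorescence freed from ubiquitin-rhodamine substrate followed over time; top concentration of the series differs between compounds; % is scaled to controls: 0 for no effect and ±100 for the full control effect; nearly all actives have a fitted effect of over 35% in size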
Outline: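 Enzyme-free wells gave the negative control, while test wells held 1nM USP1/UAF1 preincubated with compound for 15 min at room temperature. Ub-Rho at 150nM final started the reaction, and fluorescence at 480/540 nm was recorded kinetically.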

[16] = Primary qHTS for small molecule stabilizers of the endoplasmic reticulum resident proteome: Secreted ER Calcium Modulated Protein (SERCaMP) assay (AID 1508630); conditions: SH-SY5Y GLuc-SERCaMP (Gaussia luciferase released on ER calcium loss) secretion, thapsigargin, luminescence; series mostly up to 38.4 µM; also: % is scaled to controls: 0 for no effect and ±100 for the full control effect
Outline: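 The SH-SY5Y reporter protocol was run at 3 concentrations up to 38.3 uM (primary) or 11 concentrations (follow-up): 16 h compound, 100 nM thapsigargin for 4 h, then extracellular luciferase luminescence.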

[17] = measured here: cell count channel max response
[18] = measured here: lipid channel max response

Sequence of Dual specificity protein kinase CLK4 (Homo sapiens) (Q9HAZ1 whole entry, looked up): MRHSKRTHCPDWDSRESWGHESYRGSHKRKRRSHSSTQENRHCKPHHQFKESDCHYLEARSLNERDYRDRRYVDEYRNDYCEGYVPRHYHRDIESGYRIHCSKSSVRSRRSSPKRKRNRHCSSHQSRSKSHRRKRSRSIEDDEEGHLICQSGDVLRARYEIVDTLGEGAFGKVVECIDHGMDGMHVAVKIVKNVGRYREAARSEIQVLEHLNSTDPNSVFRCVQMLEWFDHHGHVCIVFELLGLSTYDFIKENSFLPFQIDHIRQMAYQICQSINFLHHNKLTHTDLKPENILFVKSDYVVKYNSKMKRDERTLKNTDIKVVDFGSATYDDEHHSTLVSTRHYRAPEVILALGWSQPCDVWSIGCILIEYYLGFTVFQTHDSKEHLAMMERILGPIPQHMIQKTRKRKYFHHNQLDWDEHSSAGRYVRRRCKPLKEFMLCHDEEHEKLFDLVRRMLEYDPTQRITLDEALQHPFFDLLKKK
Sequence of 3',5'-cyclic-AMP phosphodiesterase 4B (Homo sapiens) (Q07343 whole entry, looked up): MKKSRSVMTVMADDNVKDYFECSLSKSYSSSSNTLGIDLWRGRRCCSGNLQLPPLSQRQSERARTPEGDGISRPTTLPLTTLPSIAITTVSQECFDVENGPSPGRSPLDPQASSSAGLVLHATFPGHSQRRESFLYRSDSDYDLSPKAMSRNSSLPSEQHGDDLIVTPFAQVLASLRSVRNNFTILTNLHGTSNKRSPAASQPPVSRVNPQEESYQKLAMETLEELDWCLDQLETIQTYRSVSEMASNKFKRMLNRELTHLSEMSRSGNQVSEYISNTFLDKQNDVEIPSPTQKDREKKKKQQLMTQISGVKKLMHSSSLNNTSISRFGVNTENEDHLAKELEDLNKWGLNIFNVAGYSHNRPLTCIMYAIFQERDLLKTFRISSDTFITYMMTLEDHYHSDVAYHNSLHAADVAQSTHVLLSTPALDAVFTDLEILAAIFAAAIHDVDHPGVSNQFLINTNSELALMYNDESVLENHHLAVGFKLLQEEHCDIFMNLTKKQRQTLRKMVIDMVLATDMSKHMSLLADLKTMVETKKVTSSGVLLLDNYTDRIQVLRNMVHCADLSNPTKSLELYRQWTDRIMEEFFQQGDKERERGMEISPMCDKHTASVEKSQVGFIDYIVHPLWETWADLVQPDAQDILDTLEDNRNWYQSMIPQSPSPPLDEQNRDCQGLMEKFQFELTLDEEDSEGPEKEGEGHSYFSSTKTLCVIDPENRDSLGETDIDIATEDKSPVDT
Sequence of Ubiquitin carboxyl-terminal hydrolase 1 (Homo sapiens) (O94782 whole entry, looked up): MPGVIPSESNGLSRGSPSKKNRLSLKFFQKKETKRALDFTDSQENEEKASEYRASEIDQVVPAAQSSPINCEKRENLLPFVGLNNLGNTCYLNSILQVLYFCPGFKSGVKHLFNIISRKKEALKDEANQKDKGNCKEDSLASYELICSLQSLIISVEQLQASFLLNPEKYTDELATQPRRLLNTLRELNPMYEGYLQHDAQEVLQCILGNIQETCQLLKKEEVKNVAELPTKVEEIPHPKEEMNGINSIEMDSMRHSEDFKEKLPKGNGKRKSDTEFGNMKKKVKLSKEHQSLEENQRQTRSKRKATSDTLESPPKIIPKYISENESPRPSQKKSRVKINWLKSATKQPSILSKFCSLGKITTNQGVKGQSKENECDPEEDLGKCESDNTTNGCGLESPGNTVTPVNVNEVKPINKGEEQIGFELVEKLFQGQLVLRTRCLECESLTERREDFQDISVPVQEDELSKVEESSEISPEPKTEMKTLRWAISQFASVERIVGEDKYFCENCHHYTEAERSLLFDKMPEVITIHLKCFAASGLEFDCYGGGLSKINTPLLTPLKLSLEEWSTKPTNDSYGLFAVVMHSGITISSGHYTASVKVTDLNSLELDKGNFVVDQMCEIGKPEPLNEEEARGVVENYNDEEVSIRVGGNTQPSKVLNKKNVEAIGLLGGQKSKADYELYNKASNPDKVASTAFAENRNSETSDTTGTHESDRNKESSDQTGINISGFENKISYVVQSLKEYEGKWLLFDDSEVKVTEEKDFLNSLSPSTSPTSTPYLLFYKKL
Sequence of Lysosomal acid glucosylceramidase (Homo sapiens) (P04062 whole entry, looked up): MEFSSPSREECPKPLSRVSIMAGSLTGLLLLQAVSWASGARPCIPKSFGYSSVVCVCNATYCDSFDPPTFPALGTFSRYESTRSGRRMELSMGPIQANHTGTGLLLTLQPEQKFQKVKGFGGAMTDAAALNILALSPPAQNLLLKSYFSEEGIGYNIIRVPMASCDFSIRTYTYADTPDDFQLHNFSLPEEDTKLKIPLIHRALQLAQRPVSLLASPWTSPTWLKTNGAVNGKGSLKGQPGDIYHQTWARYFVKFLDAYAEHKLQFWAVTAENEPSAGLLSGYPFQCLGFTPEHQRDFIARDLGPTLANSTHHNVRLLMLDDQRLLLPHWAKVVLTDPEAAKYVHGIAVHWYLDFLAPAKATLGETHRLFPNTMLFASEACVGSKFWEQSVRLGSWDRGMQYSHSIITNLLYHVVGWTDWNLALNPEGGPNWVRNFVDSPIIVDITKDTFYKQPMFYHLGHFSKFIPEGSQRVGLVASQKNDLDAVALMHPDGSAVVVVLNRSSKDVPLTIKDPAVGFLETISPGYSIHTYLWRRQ
Sequence of Cytochrome P450 1A2 (Homo sapiens) (P05177 whole entry, looked up): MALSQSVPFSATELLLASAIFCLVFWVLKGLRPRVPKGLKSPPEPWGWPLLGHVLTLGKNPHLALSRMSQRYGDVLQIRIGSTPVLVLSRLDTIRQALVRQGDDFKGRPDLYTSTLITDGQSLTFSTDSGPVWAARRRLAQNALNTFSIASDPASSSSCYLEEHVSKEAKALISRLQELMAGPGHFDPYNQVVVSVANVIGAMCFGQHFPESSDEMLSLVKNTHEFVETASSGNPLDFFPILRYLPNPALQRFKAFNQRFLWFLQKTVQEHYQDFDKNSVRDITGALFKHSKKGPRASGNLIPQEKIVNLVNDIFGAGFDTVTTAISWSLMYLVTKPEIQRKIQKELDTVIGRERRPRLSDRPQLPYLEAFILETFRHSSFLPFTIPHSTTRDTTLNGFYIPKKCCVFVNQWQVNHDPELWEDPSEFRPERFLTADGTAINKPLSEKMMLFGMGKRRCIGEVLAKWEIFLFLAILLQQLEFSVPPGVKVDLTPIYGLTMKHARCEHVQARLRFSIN
Sequence of Glucocorticoid receptor (Homo sapiens) (P04150 whole entry, looked up, the tested form may be a part): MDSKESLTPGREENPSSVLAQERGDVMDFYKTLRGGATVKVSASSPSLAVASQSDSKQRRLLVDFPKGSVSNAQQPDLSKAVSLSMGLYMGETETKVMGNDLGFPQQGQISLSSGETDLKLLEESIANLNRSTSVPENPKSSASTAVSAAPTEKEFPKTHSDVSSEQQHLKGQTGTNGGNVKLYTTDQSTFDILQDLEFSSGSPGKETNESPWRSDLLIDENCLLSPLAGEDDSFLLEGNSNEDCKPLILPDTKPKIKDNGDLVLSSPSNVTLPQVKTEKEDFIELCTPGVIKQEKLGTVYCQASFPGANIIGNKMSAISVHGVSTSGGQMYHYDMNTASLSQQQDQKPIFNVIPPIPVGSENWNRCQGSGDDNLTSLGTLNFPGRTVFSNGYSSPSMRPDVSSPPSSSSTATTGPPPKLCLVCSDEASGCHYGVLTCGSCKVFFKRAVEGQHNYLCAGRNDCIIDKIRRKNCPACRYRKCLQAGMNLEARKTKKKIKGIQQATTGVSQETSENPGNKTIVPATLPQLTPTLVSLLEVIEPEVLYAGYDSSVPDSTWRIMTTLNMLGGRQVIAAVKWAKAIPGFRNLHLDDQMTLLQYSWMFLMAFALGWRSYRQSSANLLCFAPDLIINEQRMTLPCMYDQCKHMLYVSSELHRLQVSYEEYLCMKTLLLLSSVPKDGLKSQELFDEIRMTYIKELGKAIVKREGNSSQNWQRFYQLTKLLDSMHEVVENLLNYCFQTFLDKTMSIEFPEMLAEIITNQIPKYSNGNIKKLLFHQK
Sequence of Cytochrome P450 3A4 (Homo sapiens) (P08684 whole entry, looked up): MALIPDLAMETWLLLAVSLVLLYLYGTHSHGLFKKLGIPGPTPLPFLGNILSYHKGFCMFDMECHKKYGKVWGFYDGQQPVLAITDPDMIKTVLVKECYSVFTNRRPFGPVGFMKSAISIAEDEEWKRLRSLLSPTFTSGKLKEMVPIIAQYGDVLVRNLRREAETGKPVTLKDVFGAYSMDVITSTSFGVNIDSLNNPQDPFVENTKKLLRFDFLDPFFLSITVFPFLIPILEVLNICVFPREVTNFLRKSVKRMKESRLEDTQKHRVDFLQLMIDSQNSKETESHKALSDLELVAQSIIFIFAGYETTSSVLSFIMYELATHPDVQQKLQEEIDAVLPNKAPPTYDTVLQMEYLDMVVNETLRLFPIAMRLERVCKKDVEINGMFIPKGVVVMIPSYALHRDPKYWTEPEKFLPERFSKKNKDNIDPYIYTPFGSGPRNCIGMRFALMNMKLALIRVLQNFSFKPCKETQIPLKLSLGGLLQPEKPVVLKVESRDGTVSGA

SMILES | Potency [1] | activity change, negative = inhibition [2] | Potency [3] | activity change, negative = inhibition [4] | activity, negative = inhibition [5] | Potency [6] | Potency [7] | outcome [8] | Potency [9] | Potency [10] | activity change, negative = inhibition [11] | max response [11, 17] [%] | max response [11, 18] [%] | Potency [12] | Potency [13] | Potency [14] | Potency [15] | Potency [16]
O=c1c(-c2ccc(F)cc2)nc2cnc(N3CCOCC3)nc2n1Cc1cccs1 | > 11.4 µM (inactive) | 14.2% (inactive) | 12.6 µM (active) | 13.3% (inactive) | 18.2% (inactive) | > 9.22 µM (inactive) | > 46 µM (inactive) | inactive | inactive | inactive | -1.08% (inactive) | 9.38 | 7.2 | inactive | inactive | inactive | inactive | inactive
CN1CCN(c2ncnc3ccc(-c4ccc5c(c4)OCO5)cc23)CC1 | > 11.4 µM (inactive) | -24.4% (inactive) | 2.51 µM (active) | -20.4% (inactive) | 6.89% (inactive) | > 46 µM (inactive) | > 46 µM (inactive) | inactive | inactive | inactive | 4.95% (inactive) | 4.86 | 5.74 | 0.282 µM (active) | 0.562 µM (active) | 0.158 µM (active) | inactive | inactive
COCCn1c(=O)cnc2cnc(Oc3ccc(OC)cc3)nc21 | > 11.4 µM (inactive) | -2.08% (inactive) | 5.01 µM (active) | -2.59% (inactive) | -5.99% (inactive) | > 9.22 µM (inactive) | > 46 µM (inactive) | inactive | inactive | inactive | 2.42% (inactive) | 12.6 | 10.8 | inactive | inactive | inactive | inactive | inactive
N#CCCn1c(=O)c(-c2cccc(C#N)c2)nc2cnc(N3CCOCC3)nc21 | > 11.4 µM (inactive) | 2.97% (inactive) | 15.8 µM (active) | 6.22% (inactive) | 11.4% (inactive) | > 9.22 µM (inactive) | > 46 µM (inactive) | inactive | inactive | inactive | -2% (inactive) | 13.8 | 7.79 | inactive | inactive | inactive | inactive | inactive
COc1ccc(-n2c(=O)c(C)nc3cnc(OC)nc32)cc1 | > 11.4 µM (inactive) | 13.3% (inactive) | inactive | 3.92% (inactive) | -15.2% (inactive) | > 9.22 µM (inactive) | > 46 µM (inactive) | inactive | inactive | inactive | 4.38% (inactive) | 12 | 18.2 | inactive | inactive | inactive | inactive | inactive
CN(C)C(=O)c1ccc(-c2ccc3ncnc(N(C)C)c3c2)cc1 | > 11.4 µM (inactive) | -20.2% (inactive) | 20 µM (active) | 9.63% (inactive) | -6.55% (inactive) | > 46 µM (inactive) | > 46 µM (inactive) | inactive | inactive | inactive | 4.12% (inactive) | 19.1 | 22.2 | 25.1 µM (active) | 28.2 µM (active) | inactive | inactive | inactive
Cn1cc(-c2nc3cnc(N4CCOCC4)nc3n(C3CC3)c2=O)c2ccccc21 | > 11.4 µM (inactive) | -18.1% (inactive) | 3.16 µM (active) | -15.3% (inactive) | 11.5% (inactive) | > 9.22 µM (inactive) | > 46 µM (inactive) | inactive | inactive | inactive | 8.36% (inactive) | 17.1 | 23.9 | inactive | inactive | inactive | inactive | inactive
FC(F)(F)c1ccccc1-c1nc(NCCN2CCOCC2)c2ccccc2n1 | > 11.4 µM (inactive) | -6.06% (inactive) | 12.6 µM (active) | 6.4% (inactive) | 3.19% (inactive) | > 46 µM (inactive) | > 46 µM (inactive) | inactive | inactive | inactive | 4.77% (inactive) | 18.8 | 21.5 | inactive | inactive | inactive | inactive | inactive
Cc1nc2cnc(N3CCN(C)CC3)nc2n(CCC#N)c1=O | > 11.4 µM (inactive) | 9.68% (inactive) | 12.6 µM (active) | -13.7% (inactive) | -9.15% (inactive) | > 9.22 µM (inactive) | > 46 µM (inactive) | inactive | inactive | – | 4.33% (inactive) | 7.54 | 9.36 | inactive | inactive | inactive | inactive | inactive
COCCn1c(=O)c(-c2cccc(C#N)c2)nc2cnc(Oc3ccccc3)nc21 | > 11.4 µM (inactive) | -13% (inactive) | 15.8 µM (active) | 2.72% (inactive) | -11.3% (inactive) | > 9.22 µM (inactive) | > 46 µM (inactive) | inactive | inactive | inactive | -5.58% (inactive) | -1.86 | -8.56 | inactive | inactive | inactive | inactive | inactive
